Reference: PMC5540273 (PLoS ONE, 2017)
Several values for one entry are separate records, joined by “and”; a condition that tells them apart may be missing. Equal entries are not always repeated. Where two headings read alike, the source gives them in different places.

How the values were obtained:
[1] = system: RIPK5; settings: concentration: 1 μM, replicates: in singlicate, n = 1
[2] = system: ROCK1; settings: concentration: 1 μM, replicates: in singlicate; n = 1
[3] = system: ROCK2; settings: concentration: 1 μM, replicates: in singlicate; n = 1
[4] = system: ROS1; settings: concentration: 1 μM, replicates: in singlicate, n = 1
[5] = system: RPS6KA4(Kin.Dom.1-N-terminal); settings: concentration: 1 μM, replicates: in singlicate, n = 1
[6] = system: RPS6KA4(Kin.Dom.2-C-terminal); settings: concentration: 1 μM, replicates: in singlicate, n = 1
[7] = system: RPS6KA5(Kin.Dom.1-N-terminal); settings: concentration: 1 μM, replicates: in singlicate, n = 1
[8] = system: RPS6KA5(Kin.Dom.2-C-terminal); settings: concentration: 1 μM, replicates: in singlicate, n = 1
[9] = system: T1, RSK1(Kin.Dom.1-N-terminal); settings: concentration: 1 μM, replicates: in singlicate, n = 1
T1 construct: gene RPS6KA1

[10] = system: T2, RSK1(Kin.Dom.2-C-terminal); settings: concentration: 1 μM, replicates: in singlicate, n = 1
T2 construct: gene RPS6KA1
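Further: KINOMEscan kinase panel screen.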

Compound | %Inh [1] [%] | %Inh [2] [%] | %Inh [3] [%] | %Inh [4] [%] | %Inh [5] [%] | %Inh [6] [%] | %Inh [7] [%] | %Inh [8] [%] | %Inh [9] [%] | %Inh [10] [%] | %Inh ([1]; 1 µM) | %Inh ([4]; 1 µM) | %Inh ([5]; 1 µM) | %Inh ([6]; 1 µM) | %Inh ([7]; 1 µM) | %Inh ([8]; 1 µM) | %Inh ([9]; 1 µM) | %Inh ([10]; 1 µM)
NCC(NC(=O)c1cc(-c2cn[nH]c2)c(-c2ccnc3[nH]ccc23)s1)c1ccccc1.O=C(O)C(F)(F)F.O=C(O)C(F)(F)F (stereo not shown) [GSK1325775] | 16 | 100 | 99.9 | 0 | 47 | 43 | 13 | 60 | 24 | 5 |  |  |  |  |  |  |  | 
NS(=O)(=O)c1cccc(-c2ccc3nccc(-c4cccc(S(N)(=O)=O)c4)c3c2)c1 [GW867253] | 11 | 37 | 37 | 0 | 0 | 0 | 4 | 7 | 0 | 23 |  |  |  |  |  |  |  | 
Cc1nnc(-c2ccc3ncc(-c4ccc(S(C)=O)cc4)n3c2)o1 (stereo not shown) | 21 | 28 | 9 | 0 | 0 | 9 | 0 | 2 | 0 | 27 |  |  |  |  |  |  |  | 
CC(=O)Nc1ccc(COc2ccc(Nc3ccnc4cc(-c5ccccn5)ccc34)cc2)cc1.Cl [GW440148] | 0 | 14 | 7 | 0 | 0 | 0 | 1 | 20 | 7 | 33 |  |  |  |  |  |  |  | 
O=C(NCCNc1ccnc(Nc2ccc(F)cc2)n1)Nc1ccccc1F [GSK1379880] | 0 | 40 | 9 | 0 | 4 | 0 | 0 | 15 | 1 | 0 |  |  |  |  |  |  |  | 
Cc1ccc(C(=O)NCC(N)=O)cc1-n1c(C)cc(OCc2ccc(F)cc2F)c(Br)c1=O | 0 | 0 | 0 | 20 | 0 | 0 | 20 | 15 | 3 | 0 |  |  |  |  |  |  |  | 
COCCNC(=O)c1ccc(-c2cc(C(=O)NC3CC3)cc(F)c2C)cc1 [GW868318] | 38 | 37 | 47 | 5 | 36 | 6 | 18 | 21 | 21 | 18 |  |  |  |  |  |  |  | 
Cc1cn2c(=O)cc(N3CCOCC3)nc2n1Cc1cccc(Cl)c1Cl [GSK2334006] | 0 | 33 | 30 | 15 | 27 | 0 | 24 | 6 | 0 | 5 |  |  |  |  |  |  |  | 
NCCNS(=O)(=O)c1ccc(-c2ccnc3[nH]ccc23)cc1 [GSK977617] |  |  | 99.8 |  |  |  |  |  |  |  | 3% and 0% | 65% and 43% | 48% and 33% | 99.2% and 98.5% | 47% and 33% | 97.6% and 94.8% | 62% and 27% | 63% and 41%
Cl.Oc1cccc(Nc2ccnc3cc(-c4ccncc4)ccc23)c1 [GW494601] | 0 | 88 | 72 | 34 | 0 | 0 | 16 | 16 | 0 | 13 |  |  |  |  |  |  |  | 
O=c1cc(N2CCOCC2)nc2n(Cc3cccc4ccccc34)ccn12 [GSK2333389] | 0 | 0 | 19 | 0 | 12 | 0 | 0 | 0 | 0 | 0 |  |  |  |  |  |  |  | 
O=C1Cc2cc(Nc3nc(NCc4cccc(S(=O)(=O)C(F)(F)F)c4)ncc3C(F)(F)F)ccc2N1 | 4 | 6 | 13 | 3 | 11 | 24 | 0 | 0 | 41 | 0 |  |  |  |  |  |  |  | 
c1ccc(-c2n[nH]cc2-c2ccnc3ccccc23)nc1 [GW271431] | 0 | 0 | 0 | 28 | 11 | 0 | 9 | 4 | 21 | 12 |  |  |  |  |  |  |  | 
Cc1ccc(NC(=O)c2ccnc(N3CCN(C)CC3)c2)cc1-c1ccc(C(=O)NCC2CC2)cc1 [GW775604] | 0 | 41 | 0 | 0 | 10 | 0 | 0 | 0 | 0 | 0 |  |  |  |  |  |  |  | 
O=C(NOCC1CC1)c1ccc(F)c(F)c1Nc1ccc(I)cc1Cl | 0 | 0 | 0 | 0 | 0 | 0 | 0 | 0 | 0 | 6 |  |  |  |  |  |  |  | 
Cn1ccc2ncnc(Oc3ccc(NC(=O)Nc4ccncc4)c(Cl)c3)c21 | 0 | 0 | 0 | 0 | 0 | 0 | 13 | 0 | 0 | 0 |  |  |  |  |  |  |  | 
O=C(Nc1n[nH]c2cc(-c3cccc(F)c3)ccc12)C1CC1 [SB-735464] | 23 | 18 | 4 | 16 | 0 | 9 | 0 | 24 | 1 | 26 |  |  |  |  |  |  |  | 
O=C(c1ccc(-c2cc(-c3c[nH]nc3-c3ccccn3)ccn2)cc1)N1CCOCC1 [GW812171] | 22 | 0 | 24 | 0 | 6 | 0 | 0 | 0 | 14 | 0 |  |  |  |  |  |  |  | 
CNc1ncnc2[nH]ncc12 [SKF-18355] | 8 | 91.5 | 84 | 0 | 23 | 0 | 0 | 17 | 0 | 15 |  |  |  |  |  |  |  | 
COc1ccc(Nc2nccc(N3CCC(NC(=O)Nc4cc(C)ccc4C)C3)n2)cc1 (stereo not shown) [GSK1379741] | 0 | 14 | 0 | 0 | 0 | 0 | 8 | 19 | 6 | 0 |  |  |  |  |  |  |  | 
Cc1cccc(Cn2ccn3c(=O)cc(N4CCOCC4)nc23)c1 [GSK2297542] | 1 | 17 | 27 | 30 | 13 | 0 | 16 | 0 | 27 | 25 |  |  |  |  |  |  |  | 

Compound | %Inh [1] [%] | %Inh [2] [%] | %Inh [3] [%] | %Inh [4] [%] | %Inh [5] [%] | %Inh [6] [%] | %Inh [7] [%] | %Inh [8] [%] | %Inh [9] [%] | %Inh [10] [%] | %Inh ([1]; 1 µM) | %Inh ([4]; 1 µM) | %Inh ([5]; 1 µM) | %Inh ([6]; 1 µM) | %Inh ([7]; 1 µM) | %Inh ([8]; 1 µM) | %Inh ([9]; 1 µM) | %Inh ([10]; 1 µM)
Fc1ccc(-c2nn3c(OCC(F)(F)F)cccc3c2-c2ccncc2)cc1 [GW514784] | 0 | 36 | 34 | 13 | 10 | 0 | 12 | 13 | 6 | 29 |  |  |  |  |  |  |  | 
O=C(NCCNc1ccnc(Nc2ccc(F)cc2)n1)c1cc2ccccc2s1 [GSK1379874] | 0 | 29 | 30 | 15 | 0 | 0 | 4 | 0 | 26 | 0 |  |  |  |  |  |  |  | 
CN1c2ccc(CNc3ccc(F)cc3)cc2-c2c(cnn2C)S1(=O)=O | 4 | 0 | 0 | 4 | 0 | 0 | 0 | 0 | 0 | 14 |  |  |  |  |  |  |  | 
Cc1nnc(-c2ccc(C)c(-c3ccc(C(=O)Nc4ccc(NS(C)(=O)=O)cc4)cc3)c2)o1 [GW702865] | 4 | 0 | 11 | 0 | 1 | 0 | 0 | 17 | 13 | 0 |  |  |  |  |  |  |  | 
COc1cc(Nc2nccc(N3CCC(NC(=O)c4cccc(NC(C)=O)c4)C3)n2)cc(OC)c1OC (stereo not shown) [GSK1379754] | 0 | 32 | 49 | 44 | 23 | 0 | 11 | 0 | 58 | 0 |  |  |  |  |  |  |  | 
O=C(Nc1cccc(-c2nn3ncccc3c2-c2ccnc(Nc3cccc(C(F)(F)F)c3)n2)c1)c1c(F)cccc1F [GSK299495] | 0 | 12 | 16 | 0 | 2 | 0 | 23 | 5 | 97.4 | 0 |  |  |  |  |  |  |  | 
Fc1ccc(-c2ncn(CCCN3CCOCC3)c2-c2ccccn2)cc1 [SB-211742] | 0 | 0 | 0 | 0 | 26 | 0 | 0 | 5 | 0 | 16 |  |  |  |  |  |  |  | 
CCn1cnc2c(N)ncnc21 [GW345098] | 38 | 12 | 22 | 0 | 5 | 25 | 0 | 0 | 7 | 11 |  |  |  |  |  |  |  | 
Nc1nc(-c2ccc3c(N)n[nH]c3c2)cc(N2CCCC2)n1 [GSK2227430] | 0 | 2 | 0 | 0 | 0 | 0 | 10 | 0 | 9 | 0 |  |  |  |  |  |  |  | 
CN(C1=C(c2ccccc2)C(=O)NC1=O)c1ccccc1 [SB-334860] | 15 | 0 | 0 | 4 | 10 | 0 | 7 | 12 | 4 | 13 |  |  |  |  |  |  |  | 
Cc1cccc(-c2nc(-c3ccc(S(C)(=O)=O)cc3)sc2-c2ccncc2)c1 | 18 | 16 | 0 | 23 | 0 | 3 | 11 | 9 | 0 | 34 |  |  |  |  |  |  |  | 
COC(=O)Nc1nc2cc(Oc3ccc(NC(=O)Nc4cc(F)ccc4F)cc3)ccc2[nH]1.Cl [GW701424] | 0 | 52 | 67 | 0 | 0 | 0 | 24 | 43 | 0 | 0 |  |  |  |  |  |  |  | 
[2H]C([2H])(c1cccc(C(F)(F)F)c1C)n1ccn2c(=O)nc(N3CCOCC3)cc12 [GSK2336394] | 0 | 8 | 0 | 22 | 17 | 0 | 2 | 0 | 5 | 0 |  |  |  |  |  |  |  | 
COc1ccc(COc2cc(-n3cnc4ccccc43)sc2C(N)=O)cc1 [GSK1024304] | 0 | 9 | 20 | 0 | 0 | 0 | 3 | 13 | 6 | 0 |  |  |  |  |  |  |  | 
CC(C)Oc1ccc2c(-c3ccnc(Nc4ccc(N5CCN(C)CC5)cc4)n3)cnn2n1 [GW696155] | 77 | 98.8 | 99.7 | 51 | 0 | 99.8 | 0 | 98.9 | 34 | 90 |  |  |  |  |  |  |  | 
O=c1cc(N2CCOCC2)nc2n(Cc3cccc(F)c3)ccn12 [GSK2297430] | 0 | 0 | 27 | 24 | 19 | 0 | 26 | 0 | 0 | 0 |  |  |  |  |  |  |  | 
Cn1cc(-c2ccc3c(c2)CCN3C(=O)Cc2ccccc2Cl)c2c(N)ncnc21 [GSK2608885] | 13 | 1 | 0 | 86 | 36 | 0 | 32 | 3 | 99.2 | 30 |  |  |  |  |  |  |  | 
Fc1ccc(-c2ncn(CCCN3CCOCC3)c2-c2cccnc2)cc1 [SB-211743] | 9 | 0 | 6 | 27 | 31 | 0 | 0 | 5 | 2 | 9 |  |  |  |  |  |  |  | 
COc1cc2ncn(-c3cc(OCc4sccc4Cl)c(C(N)=O)s3)c2cc1OC [GSK448459] | 0 | 26 | 23 | 6 | 13 | 0 | 5 | 0 | 12 | 0 |  |  |  |  |  |  |  | 
N#Cc1c(N2CCOCC2)sc(-c2ccn[nH]2)c1-c1ccc(Cl)cc1 | 15 | 11 | 0 | 8 | 0 | 3 | 0 | 7 | 17 | 18 |  |  |  |  |  |  |  | 
